# According to PubChem BioAssay (NCATS):
# Unmarked numbers belong to inactive results. Inconclusive results are not listed. Entries that show only a call come without a potency. Calls of active or inactive are those of the source. Unless noted, calls come from the whole dose curve; as a rule, active = well fitted curve in the direction sought with a large enough effect; inconclusive = small, poorly fitted or top-dose-only effect, or another doubt; inactive = no such curve, though single readings can be large; an effect the other way counts as inactive or inconclusive.
# Columns and labels:
# [1] = AP1 Signaling Pathway (AID 357; active = well fitted curve in either direction with a large enough effect, not every such curve was filed as active;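 note: ME-180 reporter cells stimulated with EGF at its EC50 level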); conditions: ME-180 (cervical carcinoma) AP-1-bla reporter, EGF-induced, beta-lactamase ratio, 5 h; at 7.69 µM (top of the series) unless noted
# How it was run: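 Cells are seeded overnight, exposed to compound titrations and an EC50 level of EGF for 5 hours at 37 °C, then loaded with CCF4 dye for 2.5 hours. Beta-lactamase activity under the AP-1 element is read as a blue/green ratio.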
# [2] = biological target: Cytochrome P450 1A2 (Homo sapiens) (UniProt P05177); assay: p450-cyp1a2 (AID 410; calls by dose curve; note: potency is the fitted concentration of half-maximal effect)
# How it was run: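 20nM CYP1A2, 100uM Luciferin-ME (=Km), 100mM KPO4; cpd 10 min RT; +NADPH regen, 60 min RT; stop/detect 20 min; luminescence. Normalized to furafylline 57 uM = full inhibition.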
# [3] = NFAT Signaling Pathway (AID 444; active = well fitted curve in either direction with a large enough effect, not every such curve was filed as active;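 note: carbachol stimulus at about its EC50 of 1 µM final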); conditions: Jurkat NFAT-bla M1, carbachol, beta-lactamase ratio, 5 h; at 7.69 µM (top of the series) unless noted
# How it was run: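 Jurkat cells with NFAT-driven β-lactamase reporter and co-expressed M1 receptor, stimulated with carbachol (final 1 uM, ~EC50), compound titration, 5 h at 37 °C. CCF4 loaded 1 h at RT; 460/530 nm ratio gave %activity and AC50.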
# [4] = Stat Signaling Pathway (AID 446; active = well fitted curve in either direction with a large enough effect, not every such curve was filed as active;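 note: ME-180 cervical cancer cells given 40 pM IL-6 alongside compound; SIE-controlled beta-lactamase reporter measured as 460/530 nm FRET emission ratio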)
# How it was run: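 Normalization used AC90 stimulation (300 pM IL-6) and AC90 inhibition (125 nM pan-JAK inhibitor at 40 pM IL-6). The underlying signal is SIE-driven beta-lactamase in ME-180 cells after 5 h IL-6 exposure with compound.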
# [5] = biological target: Glucocorticoid receptor (Homo sapiens) (UniProt P04150); assay: GR-GFP Redistribution (AID 450;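 active = compounds whose dose series gives a full or clear partial fitted curve of increased nuclear translocation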; note: potency is the fitted concentration of half-maximal effect); conditions: U2OS GR-GFP nuclear translocation, laser cytometry, 2 h
# [6] = biological target: Glucocorticoid receptor (Homo sapiens) (UniProt P04150); assay: GR-EFC Redistribution (AID 451; calls by dose curve; note: potency is the fitted concentration of half-maximal effect); conditions: CHO-K1 GR-EFC translocation, beta-gal luminescence, 2 h
# How it was run: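 CHO-K1 cells expressing nuclear EA and GR-ED fragments of b-gal; compounds titrated up to 46 uM final, 2 h at 37 C. GR nuclear translocation read as complemented b-gal luminescence after 1 h RT detection.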
# [7] = biological target: Mitogen-activated protein kinase 10 (Mus musculus) (UniProt Q61831); assay: JNK3 AlphaScreen Assay (AID 530; active = well fitted curve in either direction with a large enough effect, not every such curve was filed as active;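 note: kinase came from lysate of stimulated human HepG2 cells; signal reports phosphorylation of biotinylated GST-cJun 1-79 at Ser73 with 10 µM ATP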)
# How it was run: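 HepG2 lysate (IL-1b/TNFa pre-activated) + biotin-GST-cJun 1-79 + anti-pSer73 cJun; cpd titration, 15 min RT; ATP 10 uM start; Tris pH 7.6, MgCl2, DTT, vanadate; beads in EDTA buffer; AlphaScreen.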
# [8] = biological target: Cytochrome P450 3A4 (Homo sapiens) (UniProt P08684); assay: qHTS Assay for Inhibitors and Substrates of Cytochrome P450 3A4 (AID 884); note: potency is the fitted concentration of half-maximal effect; nearly all actives have a fitted effect of over 50% in size
# How it was run: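 Luminescent readout of luciferin produced by CYP3A4 (20 nM) dealkylation of Luciferin-PPXE, 25 uM (its KM). NADPH-driven reaction ran 60 min at RT after 10 min compound preincubation; data scaled to 57 uM ketoconazole as 100% inhibition.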
# [9] = biological target: Cytochrome P450 3A4 (Homo sapiens) (UniProt P08684); assay: qHTS Assay for Activators of Cytochrome P450 3A4 (AID 885); note: nearly all actives have a fitted effect of over 65% in size
# How it was run: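 Human CYP3A4 dealkylates Luciferin-PPXE to luciferin, which luciferase detection converts to light. Substrate was at its KM (25uM), buffer 200mM KPO4, reaction 60 min at RT.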
# [10] = biological target: Cytochrome P450 2D6 (Homo sapiens) (UniProt P10635); assay: qHTS Assay for Inhibitors and Substrates of Cytochrome P450 2D6 (AID 891); note: potency is the fitted concentration of half-maximal effect; nearly all actives have a fitted effect of over 60% in size
# How it was run: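 Luminescent read-out of luciferin formed by 5 nM human CYP2D6 demethylating 30 uM Luciferin-ME EGE (Km level) over 60 min at room temperature after NADPH regeneration addition. Data normalized to full inhibition by 1.43 uM quinidine.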
# [11] = biological target: Cytochrome P450 2C19 (Homo sapiens) (UniProt P33261); assay: qHTS Assay for Inhibitors and Substrates of Cytochrome P450 2C19 (AID 899); note: potency is the fitted concentration of half-maximal effect; nearly all actives have a fitted effect of over 60% in size
# How it was run: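 Luminescent read-out of luciferin formed from Luciferin-H EGE (10uM, equal to KM). Enzyme 5nM in 50mM KPO4; compound added, 10 min at 37C, then NADPH regenerating system for 60 min at 37C. Full inhibition defined by 57uM ketoconazole.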
# [12] = biological target: Dual specificity protein kinase CLK4 (Homo sapiens) (UniProt Q9HAZ1); assay: qHTS Assay for Inhibitors of CDC-like Kinase 4 (ADP-Glo Assay) (AID 1771); note: potency is the fitted concentration of half-maximal effect; nearly all actives have a fitted effect of over 70% in size
# How it was run: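 25 nM Clk4, 100 uM RS peptide, 1 uM ATP (final); 2 mM MgCl2, 0.5 mM EGTA, 2.5 mM DTT, 0.01% Triton X-100; 1 hr RT. ADP-Glo readout: ATP depletion 45 min, conversion/luciferase 30 min, luminescence.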
# [13] = biological target: Dual specificity protein kinase CLK4 (Homo sapiens) (UniProt Q9HAZ1); assay: qHTS Assay for Inhibitors of CDC-like Kinase 4 (ADP-FP Assay) (AID 1795); note: potency is the fitted concentration of half-maximal effect; nearly all actives have a fitted effect of over 60% in size
# How it was run: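 Kinase activity was measured as ADP production using Transcreener orange tracer (4 nM) and ADP antibody (1 ug/mL) fluorescence polarization, with ADP calculated from a calibration curve. The 1 h reaction contained 6.25 nM Clk4, 1 uM ATP and 100 uM RS peptide at pH 7.5 with Mg2+.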
# [14] = biological target: Ubiquitin carboxyl-terminal hydrolase 1 (Homo sapiens) (UniProt O94782); assay: Inhibitors of USP1/UAF1: Pilot qHTS (AID 504865);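 note: rhodamine fluorescence freed from ubiquitin-rhodamine substrate followed over time; top concentration of the series differs between compounds; nearly all actives have a fitted effect of over 35% in size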
# How it was run: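 Deubiquitinase activity followed as kinetic rhodamine fluorescence release from 150 nM Ub-Rho. 1 nM USP1/UAF1 with compound, after 15 min room-temperature preincubation, in HEPES pH 7.8 buffer containing TCEP, EDTA, BSA and Tween-20.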
# [15] = biological target: Rap guanine nucleotide exchange factor 3 (Homo sapiens) (UniProt O95398); assay: Confirmatory qHTS for antagonist of cAMP-regulated guanine nucleotide exchange factor 3 (EPAC1) (AID 1645880); conditions: EPAC1 Rap1B-BODIPY-GDP exchange, fluorescence; activity, negative = inhibition: at 115 µM (top of the series); note: nearly all actives have a fitted effect of over 55% in size; note: potency is the fitted concentration of half-maximal effect
# How it was run: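 Released BODIPY-GDP fluoresces less than Rap1-bound BODIPY-GDP; the signal is followed at 480/540 nm at 5-min intervals over 30 min, after 5 min at room temperature. Reactions contain 100 nM EPAC1, 250 nM RAP1B-BODIPY-GDP and 50 uM GDP; results are normalized to ATA and DMSO.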
# [16] = biological target: Rap guanine nucleotide exchange factor 3 (Homo sapiens) (UniProt O95398); assay: Confirmatory qHTS for agonist of cAMP-regulated guanine nucleotide exchange factor 3 (EPAC1) (AID 1645881); note: nearly all actives have a fitted effect of over 75% in size; note: potency is the fitted concentration of half-maximal effect
# [17] = biological target: Rap guanine nucleotide exchange factor 4 (Homo sapiens) (UniProt Q8WZA2); assay: Confirmatory qHTS for agonist of cAMP-regulated guanine nucleotide exchange factor 4 (EPAC2) (AID 1645884);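 note: nucleotide exchange releases bodipy-GDP from Rap1 and this lowers its fluorescence; nearly all actives have a fitted effect of over 65% in size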; note: potency is the fitted concentration of half-maximal effect
# [18] = biological target: Rap guanine nucleotide exchange factor 4 (Homo sapiens) (UniProt Q8WZA2); assay: Confirmatory qHTS for antagonist of cAMP-regulated guanine nucleotide exchange factor 4 (EPAC2) (AID 1645885); note: nearly all actives have a fitted effect of over 25% in size; note: potency is the fitted concentration of half-maximal effect
# [19] = biological target: Tumor susceptibility gene 101 protein (Homo sapiens) (UniProt Q99816); assay: qHTS Assay for Iinhibitors of HIV-1 Budding by Blocking the Interaction of PTAP/TSG101: Hit Validation (AID 651600); note: potency is the fitted concentration of half-maximal effect; nearly all actives have a fitted effect of over 70% in size
# How it was run: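 FITC-PTAP peptide (50 nM final) binding to Tsg101 binding domain (10 uM final) was measured by polarization after 20 min at r.t. with compounds, in 10 mM HEPES pH 7.5 buffer with 0.15 M NaCl and 0.01% Tween 20.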
# [20] = biological target: Rap guanine nucleotide exchange factor 3 (Homo sapiens) (UniProt O95398); assay: Counterscreen qHTS for agonist of cAMP-regulated guanine nucleotide exchange factor 3 (EPAC1) (AID 1645889); note: nearly all actives have a fitted effect of over 40% in size; note: potency is the fitted concentration of half-maximal effect
# How it was run: (§1)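 Rap1B–BODIPY-GDP (250 nM) with 50 uM GDP; compounds pin-transferred to 9.74 nM–152 uM final (activator) or from 7.32 nM upwards (inhibitor). Fluorescence Ex/Em 480/540 nm read at 5 and 30 min, then after adding cAMP or buffer, at room temperature.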
# [21] = Confirmation and Secondary Assay for Modulators of Hemoglobin Beta Chain Splicing at IVS2 654 locus (AID 910);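 note: HeLa cells stably carrying EGFP split by mutant beta-globin IVS2-654 intron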
# How it was run: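 HeLa cells stably expressing EGFP interrupted by β-globin IVS2-654 intron, seeded overnight in Opti-MEM/2% FCS, then treated 2 days at 37 °C. Restored splicing read as total peak GFP intensity per well by laser scanning cytometry (488 nm excitation, 500–520 nm emission); 500 nM antisense PNA as control.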
# [22] = Confirmation and Secondary Assay for Modulators of Hemoglobin Beta Chain Splicing at IVS2 705 locus (AID 930);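 note: HeLa cells stably expressing the EGFP-705 splicing reporter; GFP fluorescence per well restored by corrected splicing of the IVS2-705 intron in EGFP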
# How it was run: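 Stable HeLa line with EGFP disrupted by mutant beta-globin intron 2 (705). Overnight attachment, then 2 days of compound at 37C, 5% CO2. Signal: peak GFP intensity summed over objects 5-250 µm.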
# [23] = biological target: Lysosomal acid glucosylceramidase (Homo sapiens) (UniProt P04062); assay: Glucocerebrosidase-p2 (AID 348; in the data active = potency below about 10 µM; note: potency is the fitted concentration of half-maximal effect); conditions: purified GBA, blue fluorogenic substrate, 40 min
# How it was run: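 Normal human glucocerebrosidase (0.2 nM) with blue fluorogenic substrate (80 uM final) in citrate/phosphate pH 5.9 with 10mM sodium taurocholate, 0.01% tween-20; 40 min RT, NaOH/glycine stop; fluorescence Ex 365/Em 440; AC50 from a titration from 0.6 nM upwards.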
# [24] = biological target: Rap guanine nucleotide exchange factor 3 (Homo sapiens) (UniProt O95398); assay: Counterscreen qHTS for antagonist of cAMP-regulated guanine nucleotide exchange factor 3 (EPAC1) (AID 1645888)
# How it was run: as §1
# Chain of Glucocorticoid receptor (Homo sapiens) (P04150 whole entry, looked up, the tested form may be a part): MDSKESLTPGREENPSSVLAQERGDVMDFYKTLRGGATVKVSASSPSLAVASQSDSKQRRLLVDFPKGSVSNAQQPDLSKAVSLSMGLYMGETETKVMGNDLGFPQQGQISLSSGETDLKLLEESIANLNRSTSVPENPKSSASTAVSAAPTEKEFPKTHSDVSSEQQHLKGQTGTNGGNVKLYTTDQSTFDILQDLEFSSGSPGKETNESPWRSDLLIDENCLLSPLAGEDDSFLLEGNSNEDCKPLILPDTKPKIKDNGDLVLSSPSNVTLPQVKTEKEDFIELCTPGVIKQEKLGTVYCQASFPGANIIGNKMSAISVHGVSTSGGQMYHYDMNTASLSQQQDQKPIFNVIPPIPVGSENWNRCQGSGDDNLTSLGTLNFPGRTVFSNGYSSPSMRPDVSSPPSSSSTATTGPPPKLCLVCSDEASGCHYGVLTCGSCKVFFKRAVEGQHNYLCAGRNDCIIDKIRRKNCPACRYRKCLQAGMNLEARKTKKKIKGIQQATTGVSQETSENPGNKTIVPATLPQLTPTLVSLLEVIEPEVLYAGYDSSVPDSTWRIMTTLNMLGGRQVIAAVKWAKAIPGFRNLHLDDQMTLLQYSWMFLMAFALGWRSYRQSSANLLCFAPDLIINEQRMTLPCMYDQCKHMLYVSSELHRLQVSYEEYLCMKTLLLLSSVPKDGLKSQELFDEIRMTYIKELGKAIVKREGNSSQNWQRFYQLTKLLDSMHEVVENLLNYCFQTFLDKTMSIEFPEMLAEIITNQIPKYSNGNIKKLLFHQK
# Chain of Cytochrome P450 3A4 (Homo sapiens) (P08684 whole entry, looked up): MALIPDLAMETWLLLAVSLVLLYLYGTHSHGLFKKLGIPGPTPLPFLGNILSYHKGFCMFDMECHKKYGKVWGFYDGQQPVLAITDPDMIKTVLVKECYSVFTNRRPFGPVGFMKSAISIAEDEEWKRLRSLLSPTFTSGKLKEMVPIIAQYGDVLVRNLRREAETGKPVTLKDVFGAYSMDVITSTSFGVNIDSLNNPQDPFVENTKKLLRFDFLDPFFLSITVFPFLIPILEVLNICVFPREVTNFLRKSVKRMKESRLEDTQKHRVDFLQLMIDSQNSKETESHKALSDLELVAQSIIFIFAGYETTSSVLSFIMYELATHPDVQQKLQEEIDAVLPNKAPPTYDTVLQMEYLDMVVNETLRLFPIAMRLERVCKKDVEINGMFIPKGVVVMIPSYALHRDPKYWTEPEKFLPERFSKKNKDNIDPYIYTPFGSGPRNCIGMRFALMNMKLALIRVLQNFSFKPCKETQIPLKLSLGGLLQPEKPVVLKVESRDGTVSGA
# Chain of Rap guanine nucleotide exchange factor 4 (Homo sapiens) (Q8WZA2 whole entry, looked up): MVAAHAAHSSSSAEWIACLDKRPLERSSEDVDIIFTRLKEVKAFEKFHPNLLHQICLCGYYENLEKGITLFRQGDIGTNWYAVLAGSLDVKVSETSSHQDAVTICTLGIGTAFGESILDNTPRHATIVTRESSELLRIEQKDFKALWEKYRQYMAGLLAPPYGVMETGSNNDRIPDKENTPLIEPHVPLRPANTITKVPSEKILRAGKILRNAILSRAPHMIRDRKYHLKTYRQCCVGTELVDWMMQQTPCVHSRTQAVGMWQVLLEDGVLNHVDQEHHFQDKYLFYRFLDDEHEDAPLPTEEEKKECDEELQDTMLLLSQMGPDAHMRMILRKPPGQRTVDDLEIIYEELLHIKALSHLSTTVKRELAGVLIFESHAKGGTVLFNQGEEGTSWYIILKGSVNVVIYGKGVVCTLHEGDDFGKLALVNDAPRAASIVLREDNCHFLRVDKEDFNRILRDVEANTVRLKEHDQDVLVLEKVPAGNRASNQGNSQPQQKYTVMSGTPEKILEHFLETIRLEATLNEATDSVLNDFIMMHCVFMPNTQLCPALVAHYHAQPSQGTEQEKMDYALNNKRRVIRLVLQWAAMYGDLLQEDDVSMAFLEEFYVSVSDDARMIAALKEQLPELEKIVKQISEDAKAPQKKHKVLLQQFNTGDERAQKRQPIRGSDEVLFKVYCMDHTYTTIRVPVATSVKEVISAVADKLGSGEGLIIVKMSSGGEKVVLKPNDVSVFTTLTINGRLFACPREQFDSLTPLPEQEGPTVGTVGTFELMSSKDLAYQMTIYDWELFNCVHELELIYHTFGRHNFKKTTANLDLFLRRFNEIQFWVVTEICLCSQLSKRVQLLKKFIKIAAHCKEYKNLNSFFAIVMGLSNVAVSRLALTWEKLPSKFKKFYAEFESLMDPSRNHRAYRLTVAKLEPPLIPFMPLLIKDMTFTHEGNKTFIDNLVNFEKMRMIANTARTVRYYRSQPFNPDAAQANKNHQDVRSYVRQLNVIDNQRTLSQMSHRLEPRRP
# Chain of Rap guanine nucleotide exchange factor 3 (Homo sapiens) (O95398 whole entry, looked up): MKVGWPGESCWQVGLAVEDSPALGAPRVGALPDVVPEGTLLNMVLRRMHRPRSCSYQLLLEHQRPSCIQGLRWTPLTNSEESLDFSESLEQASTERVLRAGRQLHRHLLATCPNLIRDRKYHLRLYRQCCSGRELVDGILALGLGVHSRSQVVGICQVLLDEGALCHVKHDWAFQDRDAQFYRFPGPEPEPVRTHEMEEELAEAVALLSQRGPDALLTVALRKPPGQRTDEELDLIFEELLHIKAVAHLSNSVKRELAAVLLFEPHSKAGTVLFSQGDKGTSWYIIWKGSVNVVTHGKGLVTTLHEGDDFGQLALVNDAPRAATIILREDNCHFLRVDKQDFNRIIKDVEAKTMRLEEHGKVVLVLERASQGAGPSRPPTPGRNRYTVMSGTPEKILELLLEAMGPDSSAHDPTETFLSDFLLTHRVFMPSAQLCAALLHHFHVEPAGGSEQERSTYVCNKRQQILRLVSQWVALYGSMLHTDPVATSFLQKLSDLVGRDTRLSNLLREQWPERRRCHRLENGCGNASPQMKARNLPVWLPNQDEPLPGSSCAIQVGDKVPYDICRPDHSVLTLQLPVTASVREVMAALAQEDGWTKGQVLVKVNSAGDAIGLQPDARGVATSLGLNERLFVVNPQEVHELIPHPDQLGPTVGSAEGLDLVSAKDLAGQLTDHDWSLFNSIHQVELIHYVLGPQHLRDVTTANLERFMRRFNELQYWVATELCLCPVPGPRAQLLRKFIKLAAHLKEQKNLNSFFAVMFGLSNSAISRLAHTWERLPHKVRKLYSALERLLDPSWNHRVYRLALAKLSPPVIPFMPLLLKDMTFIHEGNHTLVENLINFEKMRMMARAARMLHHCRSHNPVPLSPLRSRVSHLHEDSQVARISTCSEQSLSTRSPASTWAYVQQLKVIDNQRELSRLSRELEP
# Chain of Dual specificity protein kinase CLK4 (Homo sapiens) (Q9HAZ1 whole entry, looked up): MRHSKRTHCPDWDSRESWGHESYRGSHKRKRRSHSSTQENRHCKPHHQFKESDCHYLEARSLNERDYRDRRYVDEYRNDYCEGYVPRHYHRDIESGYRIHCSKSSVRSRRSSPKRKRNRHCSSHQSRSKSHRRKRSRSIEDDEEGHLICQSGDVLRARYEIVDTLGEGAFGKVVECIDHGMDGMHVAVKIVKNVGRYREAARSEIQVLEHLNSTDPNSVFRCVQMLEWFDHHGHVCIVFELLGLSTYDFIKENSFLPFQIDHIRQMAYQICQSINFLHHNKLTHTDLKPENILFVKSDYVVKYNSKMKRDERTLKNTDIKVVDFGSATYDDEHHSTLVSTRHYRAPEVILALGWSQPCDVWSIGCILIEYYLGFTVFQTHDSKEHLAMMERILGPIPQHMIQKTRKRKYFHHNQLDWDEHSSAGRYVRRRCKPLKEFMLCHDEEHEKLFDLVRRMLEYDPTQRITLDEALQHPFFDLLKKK
# Chain of Cytochrome P450 1A2 (Homo sapiens) (P05177 whole entry, looked up): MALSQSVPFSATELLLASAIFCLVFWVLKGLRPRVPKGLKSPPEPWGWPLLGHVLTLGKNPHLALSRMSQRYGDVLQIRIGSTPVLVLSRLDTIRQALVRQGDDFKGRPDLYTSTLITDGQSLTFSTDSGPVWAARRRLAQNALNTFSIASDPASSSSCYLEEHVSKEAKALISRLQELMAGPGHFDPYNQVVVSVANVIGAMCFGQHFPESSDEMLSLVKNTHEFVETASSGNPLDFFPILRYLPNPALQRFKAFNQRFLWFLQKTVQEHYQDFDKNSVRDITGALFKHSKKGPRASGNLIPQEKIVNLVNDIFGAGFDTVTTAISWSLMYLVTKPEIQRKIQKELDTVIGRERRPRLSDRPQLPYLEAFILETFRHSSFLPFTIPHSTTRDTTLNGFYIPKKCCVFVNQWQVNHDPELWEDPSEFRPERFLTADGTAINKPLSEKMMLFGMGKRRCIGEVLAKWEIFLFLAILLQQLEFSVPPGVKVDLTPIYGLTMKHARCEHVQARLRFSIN
# Chain of Cytochrome P450 2D6 (Homo sapiens) (P10635 whole entry, looked up): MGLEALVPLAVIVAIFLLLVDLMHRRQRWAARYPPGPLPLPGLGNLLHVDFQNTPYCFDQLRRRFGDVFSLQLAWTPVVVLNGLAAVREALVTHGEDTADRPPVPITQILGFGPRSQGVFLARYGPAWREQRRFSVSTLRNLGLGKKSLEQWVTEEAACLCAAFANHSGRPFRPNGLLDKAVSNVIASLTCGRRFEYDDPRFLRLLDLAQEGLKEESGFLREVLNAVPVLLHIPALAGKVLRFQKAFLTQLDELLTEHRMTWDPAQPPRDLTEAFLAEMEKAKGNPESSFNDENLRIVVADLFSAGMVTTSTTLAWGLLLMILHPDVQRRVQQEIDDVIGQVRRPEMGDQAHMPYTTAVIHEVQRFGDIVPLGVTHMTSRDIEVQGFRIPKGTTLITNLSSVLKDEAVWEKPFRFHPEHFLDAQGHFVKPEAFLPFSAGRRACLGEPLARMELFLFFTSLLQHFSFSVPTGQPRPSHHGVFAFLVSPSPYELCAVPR
smiles,measurement,setting,value
COc1cccc(-c2cncnc2NCc2ccccc2OC)c1,"activity change, negative = inhibition",[1],-3.02%
same,Potency,[2],3.98 µM (active)
same,"activity change, negative = inhibition",[3],6.93%
same,outcome,[4],inactive
same,Potency,[5],> 46 µM
same,Potency,[6],> 46 µM
same,Potency,[7],inactive
same,Potency,[8],0.501 µM (active)
same,outcome,[9],inactive
same,Potency,[10],7.94 µM (active)
same,Potency,[11],2 µM (active)
same,Potency,[12],15.8 µM (active)
same,Potency,[13],14.1 µM (active)
same,Potency,[14],inactive
same,Potency,[15],inactive
same,Potency,[16],inactive
same,Potency,[17],inactive
same,Potency,[18],44.1 µM (active)
O=C1c2cccc3c(O)ccc(c23)C(=O)N1Cc1ccco1,Potency,[19],1.46 µM (active)
same,Potency,[15],inactive
same,Potency,[16],100 µM (active)
same,Potency,[17],100 µM (active)
same,Potency,[18],67.5 µM (active)
same,Potency,[20],70.8 µM (active)
COc1ccc2c(=O)c(OC)c(-c3ccccc3)oc2c1,Potency,[8],10 µM (active)
same,outcome,[9],inactive
same,Potency,[21],inactive
same,Potency,[22],inactive
same,Potency,[15],inactive
same,Potency,[16],inactive
same,Potency,[17],inactive
same,Potency,[18],13.9 µM (active)
COc1ccc(Oc2ncc3nc(CCc4ccccc4)c(=O)n(CCC#N)c3n2)cc1,Potency,[23],> 11.4 µM
same,Potency,[2],6.31 µM (active)
same,"activity change, negative = inhibition",[3],3.1%
same,outcome,[4],inactive
same,Potency,[5],> 9.22 µM
same,Potency,[6],> 46 µM
same,Potency,[7],inactive
same,Potency,[8],1.58 µM (active)
same,outcome,[9],inactive
same,Potency,[15],inactive
same,Potency,[16],inactive
same,Potency,[17],inactive
same,Potency,[18],inactive
C[C@@H]1CC=C[C@H]2[C@H]1C(=O)N(Cc1ccccc1)[C@H]2c1ccc(-c2ccoc2)cc1F,Potency,[15],inactive
same,Potency,[16],inactive
same,Potency,[17],inactive
same,Potency,[24],inactive
O=S(=O)(Nc1ccc(C(O)(C(F)(F)F)C(F)(F)F)cc1)c1ccc(Cl)c2nonc12,Potency,[15],42.6 µM (active)
same,Potency,[16],inactive
same,Potency,[17],inactive
same,Potency,[24],inactive
same,Potency,[20],inactive
CCN(CC)C(=O)Cn1c(SCCOc2ccc(Cl)cc2)nc2ccccc21,Potency,[15],inactive
same,Potency,[16],inactive
same,Potency,[17],inactive
same,Potency,[24],inactive
